An excerpt weighted towards active compounds, which were near 3.2% of everything screened.
A549 viability – Nrf2 qHTS screen for inhibitors: counterscreen for cytotoxicity | A549 ARE-Fluc cells, CellTiter-Fluor viability, 18-24 h | Potency, µM (titrated, usually from 46 µM), for inactives: top-dose activity change, negative = cytotoxicity, actives largely listed as inhibitors | hit rate 0.16% among 390,000; also: potency is read from the fitted curve at half-maximal effect; % is scaled to controls: 0 for no effect and ±100 for the full control effect
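A549 ARE_Fluc cells in 5% FBS OPTI-MEM were exposed to compounds in concentration-response for 18-24 h at 37 deg C. Viability was read by CellTiter-Fluor fluorescence (Ex 405/Em 525) after 30 min, before the luciferase read.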
IL2 activator – qHTS of IL-2 Activators. AID 652025, 2013. activation, % (series mostly up to about 46 µM). hit rate 0.065% among 360,000. IL-2 activation reporter assay, cell-based qHTS; stimulated with anti-CD3/CD4/CD28 beads; in transgenic mouse T cells; in the data active = activation above about 50%; inconclusive = mostly about 30% to 49%; also: 0% is about no effect
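Unstimulated transgenic mouse T cells, 750 per well, received compound and, after 60 minutes, anti-CD3/anti-CD4 bead plus anti-CD28 stimulation. EGFP and DsRed were quantified after 18 hours.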
BRCA1 expr act – qHTS Assay to Identify Small Molecule Activators of BRCA1 Expression | MCF7-BRCA1-FFLuc reporter, luminescence, 48 h; response scale: scaled: vehicle 0%, 10 µM genistein 100% | Potency, µM (titrated, usually from 46.1 µM), for the others: top-dose activation, hits mostly activators | hit rate 1.1% among 380,000 | AID 624202, 2012; also: potency is read from the fitted curve at half-maximal effect; nearly all actives have a fitted effect of over 80% in size
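Cells: MCF7-BRCA1-FFLuc, 2000/well. Exposure: 48 h, 37 °C, 5% CO2. Read: luminescence, 15 min post-substrate. Controls: genistein 10 microM (maximal activation), DMSO (neutral).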
Nrf2 ARE act – qHTS of Nrf2 Activators | hit rate 0.31% among 410,000 | Potency, µM (titrated, usually from 46.1 µM), inactives show at the top dose activation, actives largely listed as activators | AREc32 ARE-luciferase reporter (MCF7-derived line), luminescence, 24 h | AID 624171, 2012; also: potency is read from the fitted curve at half-maximal effect; % of control where 0% means no effect; nearly all actives have a fitted effect of over 65% in size
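Nrf2 activation is followed as ARE-luciferase induction in the AREc32 line after one day of compound treatment; luminescence is read with Steady-Glo.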
Nrf2 inh – Nrf2 qHTS screen for inhibitors. hit rate 2.1% among 360,000. A549 ARE-Fluc reporter, luciferase luminescence, 18-24 h. Potency, µM (doses to about 46 µM), for inactives: top-dose activity change, negative = inhibition, hits mostly inhibitors; also: potency is read from the fitted curve at half-maximal effect; % is scaled to controls: 0 for no effect and ±100 for the full control effect; nearly all actives have a fitted effect of over 60% in size
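Quantitative HTS in A549 cells stably bearing an antioxidant response element-firefly luciferase construct. Inhibition of Nrf2-driven transcription was scored by luminescence after 18-24 h of compound exposure at 37 °C.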
p53 reactivator – qHTS assay for re-activators of p53 using a Luc reporter; H1299 p53-A138V BP100-luciferase reporter, luminescence, 24 h; Potency, µM (titrated, usually from 92.2 µM), inactives show at the highest dose activity change, positive = activation, actives largely listed as activators; hit rate 0.063% among 320,000; AID 504706, 2011; also: potency is read from the fitted curve at half-maximal effect; % of control where 0% means no effect; nearly all actives have a fitted effect of over 45% in size
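p53-null H1299 cells stably carrying temperature-sensitive p53-A138V and a BP100-luciferase reporter were pinned with compounds (4-point, 1:5 series) and held 24 hrs at 37 deg C. Luminescence was read 10 min after detection reagent.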
* marks the source's active call; other numbers are inactive results; u = inconclusive; x = not tested or not shown; [ ] = dose if it differs, or a comment. Unless noted, calls follow the shape of the dose curve; as a rule, active = well fitted curve in the direction sought with a large enough effect; inconclusive = small, poorly fitted or top-dose-only effect, or another doubt; inactive = no such curve, though single readings can be large; an effect the other way counts as inactive or inconclusive.

SMILES | A549 viability | IL2 activator | BRCA1 expr act | Nrf2 ARE act | Nrf2 inh | p53 reactivator
CC1(C)CC(=O)C2=C(C1)Oc1nc3ccccc3cc1C2C(C#N)C#N (stereo unspecified) | u | 2 | -91% | 7.1µM* | u | -11%
O=C(c1cc2ccccc2oc1=O)N(c1ccccc1)C1C=CS(=O)(=O)C1 (stereo unspecified) | -1% | -1 | -5% | u | 2% | u
CCc1ccc(OCC2c3cc(OC)c(OC)cc3CCN2C(=S)NC)cc1 (stereo unspecified) | -28% | 3 | -81% | 9% | 18µM* | -7%
CCOC(=O)CSc1nc2sc3c(c2c(=O)n1-c1ccc(OC)cc1)CCN(C)C3 | -1% | -2 | 0% | 0% | u | 3%
COc1cc(C=CC(=O)c2ccccc2)cc(OC)c1OC | x | -1 | -60% | u | x | x
Cc1ccc2cc(CN(Cc3ccco3)S(=O)(=O)c3c(C)ccc4nsnc34)c(=O)[nH]c2c1 | 1% | 2 | -65% | 4% | u | -1%
CC1CC(=O)c2c(cc3c(-c4c(O)cc(O)c5c(O)c6c(cc45)OC(C)CC6=O)c(O)cc(O)c3c2O)O1 (stereo unspecified) | u | -1 | -61% | -1% | 12µM* | -12%
O=C(Nc1ccc2nc(-c3ccccc3)[nH]c2c1)c1ccco1 | 1% | 2 | u | 8% | u | 5%
CC(C)(C)OC(=O)N1CCC(c2c(C(=O)NCc3ccccc3)cnn2-c2ccccc2)CC1 | -2% | x | x | -1% | -20% | x
NNC(=O)C(C(=O)OCc1ccccc1)c1ccccc1 (stereo unspecified) | -14% | x | x | x | u | x
C1=C(c2cc3ccccc3cn2)CCCC1 | -6% | 1 | 10µM* | 4% | u | u
CC(C)[C@@H](CO)NC(=O)c1ccc2c3n(nc2c1)-c1ccc(Cl)cc1CO3 | -1% | 0 | 4µM* | 6% | u | 17%
CCOC(=O)c1ccc(NC(=O)CSc2cc(=O)n(CC)c3ccccc23)cc1 | -6% | x | x | -1% | x | x
Cc1ccc(NS(=O)(=O)c2ccc3c(c2)CC(=O)N3C)cc1C | 4% | x | x | x | u | x
Cc1ccc(-c2nc(CN(C)C3CCOCC3)c(C)o2)s1 | 4% | 0 | 12% | 0% | -2% | 3%
COc1ccc(CCNC(=O)CN(c2cc(C(F)(F)F)ccc2Cl)S(C)(=O)=O)cc1 | -3% | x | 5% | -1% | 11% | x
O=C(N/N=C/c1ccc([N+](=O)[O-])o1)c1ccc(O)cc1 | 21µM* | 0 | -3% | -2% | 21µM* | 0%
COc1ccc(NC(=O)c2ccc3c(=O)n(-c4ccc(OC)cc4OC)c(=S)[nH]c3c2)cc1 | -5% | 2 | -29% | 0% | -23% | -1%
COc1ccccc1CNS(=O)(=O)c1ccc2c(c1)NC(=O)C(C)C(=O)N2 (stereo unspecified) | -6% | x | x | 0% | -9% | x
CC(C)(C)NC(=O)C[C@H]1C[C@H](C(=O)N2CCCCC2)[C@@]2(C)c3[nH]c4ccc(Cl)cc4c3CCN2C1=O | u | -1 | 2% | 0% | 16µM* | -6%
O=c1[nH]cc(C#Cc2ccccc2)c2ncncc12 | 4% | x | u | x | u | x
CCN(CC)C(=O)c1ccc(/C=C/c2c[nH]c3ccccc23)[n+](C)c1 | u | 79* | -11% | 0% | 10% | u
Cc1cc(C)nc(NC(=NCCc2c[nH]c3ccccc23)NC(=O)C(C)(C)C)n1 | u | -4 | -22% | 0% | 21µM* | -1%
CCN1CCN(c2ccc(NC(=O)c3ccccc3F)cc2Cl)CC1 | -6% | 2 | 7.1µM* | 3% | u | 18%
O=c1c(NCc2cccs2)nccn1-c1ccc(F)cc1 | 16% | x | x | 8% | u | x
COc1cccc(N2CCN(C3C(=O)c4ccccc4N3C(C)=O)CC2)c1 (stereo unspecified) | 6% | x | x | 4% | u | x
CCCCCN1C(C(=O)c2ccccc2)=C(OC(=O)CC)c2ccccc2S1(=O)=O | u | x | x | -2% | 5.8µM* | x
Cc1ccc(-c2nc3ncccc3o2)cc1NC(=O)c1ccccc1Br | -2% | x | x | 5% | u | x
